Hits are enriched below; roughly 4.7% of the tested compounds scored in any of these assays.
TRHR ag: TRH receptor (human) agonism; P34981; TRHR cells, calcium flux fluo-8, FDSS agonist mode; activation, % at 2 µM; hit rate 0.18% among 360,000; AID 493084; further: 0% is about no effect
Target sequence (P34981 whole entry, looked up): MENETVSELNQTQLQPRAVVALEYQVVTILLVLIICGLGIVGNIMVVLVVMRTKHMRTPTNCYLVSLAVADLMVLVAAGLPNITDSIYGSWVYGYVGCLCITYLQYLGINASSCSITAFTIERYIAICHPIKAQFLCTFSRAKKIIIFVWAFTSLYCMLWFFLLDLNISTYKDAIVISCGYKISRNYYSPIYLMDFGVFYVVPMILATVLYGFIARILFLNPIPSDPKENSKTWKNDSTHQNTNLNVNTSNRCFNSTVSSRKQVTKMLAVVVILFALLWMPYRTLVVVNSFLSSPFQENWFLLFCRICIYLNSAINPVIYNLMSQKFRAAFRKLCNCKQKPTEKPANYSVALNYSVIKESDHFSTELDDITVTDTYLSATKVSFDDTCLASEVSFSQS
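TRHR-expressing cells loaded with fluo-8 calcium dye; 23 nL library compound pin-transferred, kinetic FDSS fluorescence (Ex 480/Em 530) recorded about 180 s for agonist-induced calcium release, before a 10 nM TRH EC20 addition for potentiator mode.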
D1 PAM: enhances dopamine response at the human D1 receptor; P21728; HEK293 TREx D1 cells, calcium flux, dopamine EC20 potentiation; potentiation, % at 10 µM; hit rate 0.036% among 360,000; in the data active means potentiation above about 30%; further: 0% is about no effect
D1 antag: antagonists of human D1 dopamine receptor; HEK293 TREx D1 cells, calcium flux, dopamine EC80; hits give low values; AID 504652; hit rate 3.2% among 360,000; P21728; activity change, negative = inhibition, % at 10 µM; in the data active means activity change below about -30%; further: on the % scale 0 is the no-effect control and ±100 the full control effect
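Kinetic fluorescence of a calcium dye serves as the read-out. D1-expressing Hek293 Trex cells, induced overnight at 30 C, are exposed to compound for 180 s before an EC80 dopamine addition, then read 180 s further.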
TRHR PAM: allosteric enhancers of human TRH receptor; TRHR cells, fluo-8 calcium fluorescence, EC20 TRH enhancement; enhancement, % at 2 µM; hit rate 0.66% among 360,000; in the data active means enhancement above about 30%; further: 0% is about no effect
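Enhancer read-out: after compound pinning and an initial kinetic agonist-mode read, an EC20 of TRH (10 nM final) was injected and fluo-8 calcium signal (Ex 480/Em 530) followed at 1 s/cycle for 100 cycles in TRHR-expressing cells.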
D1 ag: human D1 receptor agonism; hit rate 1% among 360,000; activation, % at 2 µM; HEK293 T-REx D1 cells, calcium flux, agonist mode; P21728; AID 504660; further: 0% is about no effect
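Inducible HEK293 T-REx D1 cells, force-coupled to calcium signalling, were plated at 4000 cells/well with tetracycline and held overnight at 30 C. After no-wash calcium dye loading, compound-evoked calcium rise over 180 s flagged agonists.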
Starred values were filed as active, the others as inactive. Unless noted, no stated cut-off is given here; in the data, active means activation above about 30%; inactive means the rest.

SMILES	TRHR ag	D1 PAM	D1 antag	TRHR PAM	D1 ag
O=C(N/N=C/c1cc([N+](=O)[O-])ccc1O)c1cc(-c2ccccc2)nc2ccccc12	0	-2	0	-1	3
Cc1ccc(Nc2nc(-c3c(C)nc4ccccn34)cs2)cc1	-1	-6	-48*	-9	2
COCc1cc(C)nc2c1C(=O)NC(c1ccc(Br)cc1)N2Cc1ccccc1 (configuration not stated)	3	0	-12	4	2
COc1ccc(-c2nnnn2C)cc1S(=O)(=O)NCc1ccccc1	0	0	-55*	-2	3
N#CN/C(=N\S(=O)(=O)c1ccccc1)c1ccccc1	1	-1	-1	37*	4
CC(C)c1ccc(C2c3c(-c4ccccc4O)n[nH]c3C(=O)N2CCc2ccccc2)cc1 (configuration not stated)	0	4	3	2	1
CSc1nc2ccc(S(=O)(=O)Nc3c(C)n(C)n(-c4ccccc4)c3=O)cc2s1	0	-7	-91*	2	0
O=C(O)CCCC(=O)Nc1cccc2cccnc12	1	-8	-95*	7	0
N#C/C(=C/c1ccc(N2CCOCC2)o1)c1nc2ccccc2[nH]1	28	1	7	-2	64*
COc1cccc(CN(C)C(=O)C23CC4CC(CC(C4)C2)C3)c1	0	3	-34*	23	2
O=C(NCCc1ccc(Cl)cc1)c1cccc(NC2=NC3CS(=O)(=O)CC3S2)c1 (configuration not stated)	0	-4	21	-1	1
COc1cc(NC(=O)c2ccc(C)cc2)ccc1NC(=O)c1cc2ccccc2o1	-1	-6	4	-4	4
CCC(=O)N1CCc2cc(Br)cc(S(=O)(=O)CCC(=O)N3CCN(c4cc(C)ccc4C)CC3)c21	0	3	4	-2	0
Cc1cc(NC(=O)C2CCN(S(=O)(=O)c3cccc4nsnc34)CC2)ccc1Br	0	-1	-22	-3	1
CCN(CC)S(=O)(=O)c1cccc(C(=O)N/N=C2\CC(=O)CC(C)(C)C2)c1	3	-2	-18	-5	4
CCOC(=O)Cc1cc(-c2ccc(O)cc2)nc2ccc3ccccc3c12	0	-6	-12	0	6
Cc1cccc(C)c1NC(=O)CSc1ncc2c(n1)-c1ccc(Cl)cc1N(Cc1ccccc1)S2(=O)=O	1	0	-8	-1	5
CC(=O)N1CCN(c2ncnc3sc(-c4ccccc4)cc23)CC1	0	-8	-2	40*	1
CCCCOc1ccc(C(=O)NCC2(N3CCN(C)CC3)CCCCC2)cc1	-1	-1	-18	-6	-1
Cc1c(C(=O)N(Cc2ccc(N(C)C)cc2)CC2CCCO2)oc2ccc(Cl)cc12 (configuration not stated)	1	0	-14	-4	1
Cc1cc(-c2nnc3n2N=C(c2ccccc2)CS3)n[nH]1	0	-8	24	0	0
O=C(/C=C/c1ccccc1)N1CCN(Cc2cc(=O)n3nc(-c4ccccc4)sc3n2)CC1	0	-1	-3	2	0
C[C@@H]1CN(CCCn2c3ccccc3c3ccccc32)C[C@H](C)N1	1	-1	-15	1	40*
COc1ccc(C2NC(C(=O)O)Cc3c2[nH]c2ccccc32)cc1CN1CCN(c2ccc(F)cc2)CC1 (configuration not stated)	0	-15	-48*	-3	1
O=C(NC1CCCC1)C1CCN(C(=O)c2ccc(-c3ccccc3)cc2)CC1	-1	-2	-38*	-5	5
SMILES	TRHR ag	D1 PAM	D1 antag	TRHR PAM	D1 ag
Cc1ccc(CNC(=O)c2cnc(N(C)C)nc2)cc1	-1	-1	-42*	4	1
C=CCc1cc(OC)ccc1OCC(O)CN1CCN(c2ccc(OC)cc2)CC1 (configuration not stated)	0	-3	-7	6	6
O=C(c1cccc(Cl)c1)N1CCN(Cc2ccc3c(c2)OCO3)CC1	0	-3	-3	0	2
Cc1nc2ccccc2n1CC(O)COC1CCCCC1 (configuration not stated)	0	-11	-72*	-21	5
Cc1cccc(Cn2c(=O)n(-c3ccccc3C)c(=O)c3c2c2cc(C)ccc2n3C)c1	0	-1	-1	4	-1
CCc1nc2ccc(C(=O)NCCc3ccc(SC)cc3)cc2nc1CC	0	-3	-19	-6	7
CC(C)NC(=NCc1ccc(Cl)cc1Cl)Nc1ccccc1	15	-5	-12	-2	46*
O=C(COc1ccc(S(=O)(=O)NC2CCCCC2)cc1)N1CCN(c2ccc(F)cc2)CC1	1	-8	-30*	-1	10
COc1cc2oc(=O)ccc2cc1[C@H](O)[C@@H](O)C(C)(C)O	0	-1	14	39*	-1
CC(C)CS(=O)(=O)c1oc(-c2ccc(F)cc2)nc1S(=O)(=O)c1ccccc1	1	0	11	-2	6
O=C(Nc1cccc([N+](=O)[O-])c1)C1C2CCCCC21 (configuration not stated)	1	-1	-9	-5	11
Cc1ccsc1/C=N/NC(=O)CO	0	5	7	2	4
O=C(NCCN1CCOCC1)c1ccc(Cl)c(S(=O)(=O)N2CCCCC2)c1	0	7	-36*	0	3
O=c1cc(O)c(-c2ccc(Cl)c(Cl)c2)c(Cl)[nH]1	1	-6	1	35*	1
CC(=O)c1cccc(NC(=O)c2cnn(-c3cccc(C)c3)c2-n2cccc2)c1	0	-5	-5	-3	1
COc1cccc(CN2CCN(Cc3cc4ccccc4[nH]3)CC2CCO)c1 (configuration not stated)	15	-1	-49*	-17	72*
O=c1cc(CN2CCN(S(=O)(=O)c3ccc(Cl)cc3)CC2)nc2sc(-c3ccccc3F)nn12	0	-3	-37*	-3	-1
O=C(Nc1ccc([N+](=O)[O-])cc1)c1ccccc1F	-1	-9	-17	-3	2
COc1cc2c(cc1OC)C(c1cccs1)N(C(=O)c1cccnc1)CC2 (configuration not stated)	0	-5	-9	1	0
CCc1cccc(C)c1NC(=O)c1cc(S(=O)(=O)N(Cc2ccc(C(=O)OC)cc2)Cc2ccc(OC)c(OC)c2)ccc1F	0	2	-38*	-9	5
CCCNC(=O)CCC(=O)N1Cc2cccc(OC)c2Oc2ncccc21	9	-3	-4	-8	2
COc1cccc(Cn2cccc(NC(=O)NC3CCCCC3)c2=O)c1	-1	-8	-31*	18	1
COc1ccc(CNC(=O)c2sc3nc4n(c(=O)c3c2C)CCCCC4)cc1	15	-3	-5	0	50*
COC(=O)C(CC(=O)c1ccc(Cl)cc1)c1ccc(C(C)C)cc1 (configuration not stated)	1	-4	-30*	0	9
CC(C)NC(=O)c1ccc2c(c1)nc1n2CCCCC1	0	-1	1	-1	0
